The source of these data is PubChem BioAssay (Tox21).

Values without a mark were called inactive. Calls follow the shape of the dose curve; as a rule, active = well fitted curve in the direction sought with a large enough effect in the repeat runs; inconclusive = weak or mixed curves; inactive = no such curve, though single readings can be large; an effect the other way counts as inactive or inconclusive. Inconclusive results are not listed.
% is scaled to controls: 0 for no effect and ±100 for the full control effect.

One assay can be described thus: Caspase-3/7 induction in CHO-K1 cells by small molecules, qHTS cell viability counter screen (AID 1346979). Also: nearly all actives have a fitted effect of over 35% in size. Conditions: CellTiter-Fluor fluorescence, 17 h; series mostly up to 92.4 µM; activity change, negative = cytotoxicity: at the top concentration. An outline of the steps:
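Wild-type CHO-K1 cells (1,500/well) treated with compound after 5 h plating; after 16 h at 37C, viability read as CellTiter-Fluor fluorescence following 1 h reagent incubation, in the same wells as the caspase read.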
In general terms: In qHTS, concentration-response curves come from the screen itself.
With `CC(C)=CC(=O)O`, the “activity change, negative = cytotoxicity” value was -2.7%.
For `O=C(O)c1ccccc1S`, the “activity change, negative = cytotoxicity” value was 8.47% [at 42.5 µM].
The same measure, in the same setting: next, `C=CCSCC1Nc2cc(Cl)c(S(N)(=O)=O)cc2S(=O)(=O)N1` (configuration not stated): 5.53% [at 42.5 µM]; `CCCCc1ccc(N)cc1`: -0.663%.
The same measure, in the same setting: next, `CC(C)COC(=O)c1ccccc1O`: 0.715%; `CCCCCCCCCCCCCCC`: 0.977%; `O=[N+]([O-])c1ccc(CCO)cc1`: 11.7%.
The same measure, in the same setting: for `CCN(CC)S(=O)(=O)c1ccc(C(=O)O)cc1` the value was -3.68% [at 42.5 µM]; for `Nc1ccn(C2CO[C@H](CO)O2)c(=O)n1` (some centres not stated), 10.5% [at 42.5 µM].
Consider `COC(C(=O)O)c1ccccc1` (configuration not stated), for which the “activity change, negative = cytotoxicity” value was -0.0051%.
As for `CCCCCCC(CCCCCCCCCCC(=O)OCC(COC(C)=O)OC(C)=O)OC(C)=O` (configuration not stated), the “activity change, negative = cytotoxicity” value was 1.04% [at 42.5 µM].
In the case of `NCC[C@H](O)C(=O)N[C@@H]1C[C@H](N)[C@@H](O[C@H]2O[C@H](CN)[C@@H](O)[C@H](O)[C@H]2O)[C@H](O)[C@H]1O[C@H]1O[C@H](CO)[C@@H](O)[C@H](N)[C@H]1O`, the activity change, negative = cytotoxicity was -5.52% [at 0.349 µM].
As to `NC(=O)c1ncn([C@@H]2O[C@H](CO)[C@@H](O)[C@H]2O)c1N`, the “activity change, negative = cytotoxicity” value was 9.97% [at 42.5 µM].
On the same count and under the same terms, next, `CCCc1ccccc1O`: -1.15%.
Same read-out and setting: next, `CO`: 6.6%; `C=CCOCC(O)CS(=O)(=O)O` (configuration not stated): 0.225%; `Nc1ncnc2c1ncn2Cc1c(F)cccc1Cl`: 2.98% [at 42.5 µM].
Take `NC(=O)CCCCC1CCSS1` (configuration not stated): the “activity change, negative = cytotoxicity” value is 5.9% [at 42.5 µM].
On the same count and under the same terms, for `CC(C)c1ccc2oc3nc(N)c(C(=O)O)cc3c(=O)c2c1` the value was -0.485% [at 42.5 µM]; for `Fc1ccccc1-c1ccccc1`, 4.16%; for `CC(C)N1C(=O)c2ccccc2C1=O`, -1.71%.
The same measure, in the same setting: for `O=S(=O)(O)c1ccccc1O` the value was 4.84%; for `COC(=O)CCCCCCCCC(=O)OC`, 4.06%.
Same read-out and setting: for `c1ccc(CCCc2ccccn2)cc1` the value was 8.83%; for `O=C(O)c1ccc[n+]([O-])c1`, 6.73% [at 42.5 µM].
In the case of `NS(=O)(=O)c1cc2c(cc1Cl)NC(CSCc1ccccc1)=NS2(=O)=O`, the “activity change, negative = cytotoxicity” value is 6.17% [at 42.5 µM].
Still for that read-out and setting: for `c1ccc2cnncc2c1` the value was 11.5%; for `CC1=CC(=O)CCC1`, 5.8%.
On the same count and under the same terms, for `CN(C)N=Nc1ccccc1` the value was 13.6%; for `NC(=S)Nc1cccc2ccccc12`, -1.57% [at 8.39 µM].
Still for that read-out and setting: for `CC(C)c1cccc(O)c1` the value was 1.76%.
With `NC(N)=NS(=O)(=O)c1ccc(N)cc1`, the “activity change, negative = cytotoxicity” value is 5.09% [at 42.5 µM].
Same read-out and setting: next, `CCCCCCCCN(C)CCCCCCCC`: 14%; `CC1(C)SC(C)(C)SC(C)(C)S1`: 1.92%; `NCCN1CCNC1=O`: 10.7%.
Same read-out and setting: next, `CCCCCCCCCCC1CO1` (configuration not stated): -1.23%; `C=CCOc1nc(OCC=C)nc(OCC=C)n1`: 3.42%.

The next assay can be described thus: Caspase-3/7 induction in CHO-K1 cells by small molecules, qHTS assay (AID 1346980). Also: nearly all actives have a fitted effect of over 15% in size. Conditions: CHO-K1 caspase-3/7 induction, Caspase-Glo luminescence, 17 h; series mostly up to 92.4 µM; caspase-3/7 activation: at the top concentration. The essentials:
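Wild-type CHO-K1 cells exposed to compounds for 17hr at 37 C, 5% CO2. Caspase-3/7 activity then measured by Caspase-Glo 3/7 luminescence after 30min at room temperature.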
With `CC(C)=CC(=O)O`, the “caspase-3/7 activation” value was -0.13%.
Same read-out and setting: next, `O=C(O)c1ccccc1S`: 0.444% [at 42.5 µM]; `C=CCSCC1Nc2cc(Cl)c(S(N)(=O)=O)cc2S(=O)(=O)N1` (configuration not stated): -0.02% [at 42.5 µM].
On the same count and under the same terms, next, `CCCCc1ccc(N)cc1`: 0.281%; `CC(C)COC(=O)c1ccccc1O`: 0.248%; `CCCCCCCCCCCCCCC`: -0.107%.
Take `O=[N+]([O-])c1ccc(CCO)cc1`: the “caspase-3/7 activation” value is 1.36%.
The same measure, in the same setting: next, `CCN(CC)S(=O)(=O)c1ccc(C(=O)O)cc1`: -0.89% [at 42.5 µM]; `Nc1ccn(C2CO[C@H](CO)O2)c(=O)n1` (some centres not stated): 1.06% [at 42.5 µM].
On the same count and under the same terms, for `COC(C(=O)O)c1ccccc1` (configuration not stated) the value was -0.762%; for `CCCCCCC(CCCCCCCCCCC(=O)OCC(COC(C)=O)OC(C)=O)OC(C)=O` (configuration not stated), -0.0042% [at 42.5 µM].
Still for that read-out and setting: for `NCC[C@H](O)C(=O)N[C@@H]1C[C@H](N)[C@@H](O[C@H]2O[C@H](CN)[C@@H](O)[C@H](O)[C@H]2O)[C@H](O)[C@H]1O[C@H]1O[C@H](CO)[C@@H](O)[C@H](N)[C@H]1O` the value was -0.155% [at 0.349 µM].
As to `NC(=O)c1ncn([C@@H]2O[C@H](CO)[C@@H](O)[C@H]2O)c1N`, the “caspase-3/7 activation” value was 2.07% [at 42.5 µM].
Consider `CCCc1ccccc1O`, for which the “caspase-3/7 activation” value is 1.86%.
Still for that read-out and setting: next, `CO`: 0.481%.
The same measure, in the same setting: for `C=CCOCC(O)CS(=O)(=O)O` (configuration not stated) the value was -0.321%; for `Nc1ncnc2c1ncn2Cc1c(F)cccc1Cl`, -0.605% [at 42.5 µM]; for `NC(=O)CCCCC1CCSS1` (configuration not stated), -0.0477% [at 42.5 µM].
On the same count and under the same terms, next, `Fc1ccccc1-c1ccccc1`: 0.882%; `CC(C)N1C(=O)c2ccccc2C1=O`: 1.76%.
For `O=S(=O)(O)c1ccccc1O`, the “caspase-3/7 activation” value is -0.135%.
The same measure, in the same setting: for `COC(=O)CCCCCCCCC(=O)OC` the value was 0.272%.
On to `c1ccc(CCCc2ccccn2)cc1`, for which the “caspase-3/7 activation” value was 0.876%.
For `O=C(O)c1ccc[n+]([O-])c1`, the “caspase-3/7 activation” value is -0.0123% [at 42.5 µM].
Still for that read-out and setting: for `NS(=O)(=O)c1cc2c(cc1Cl)NC(CSCc1ccccc1)=NS2(=O)=O` the value was 3.2% [at 42.5 µM].
The same measure, in the same setting: for `c1ccc2cnncc2c1` the value was 3.97%; for `CC1=CC(=O)CCC1`, 0.707%.
The same measure, in the same setting: for `CN(C)N=Nc1ccccc1` the value was 0.352%.
With `NC(=S)Nc1cccc2ccccc12`, the caspase-3/7 activation is 0.137% [at 8.39 µM].
Still for that read-out and setting: for `CC(C)c1cccc(O)c1` the value was 1.15%; for `NC(N)=NS(=O)(=O)c1ccc(N)cc1`, 0.735% [at 42.5 µM].
Still for that read-out and setting: next, `CCCCCCCCN(C)CCCCCCCC`: 0.599%; `CC1(C)SC(C)(C)SC(C)(C)S1`: -0.12%.
Same read-out and setting: next, `NCCN1CCNC1=O`: -0.741%.
With `CCCCCCCCCCC1CO1` (configuration not stated), the “caspase-3/7 activation” value is -1.88%.
On the same count and under the same terms, next, `C=CCOc1nc(OCC=C)nc(OCC=C)n1`: 0.578%.

The nature of a further assay: Caspase-3/7 induction in HepG2 cells by small molecules, qHTS cell viability counter screen (AID 1346981). Also: nearly all actives have a fitted effect of over 30% in size. As to conditions: CellTiter-Fluor fluorescence, 17 h; series mostly up to 92.4 µM; activity change, negative = cytotoxicity: at the top concentration. An outline of the steps: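 In this quantitative HTS counter screen, compounds delivered in DMSO were left on unmodified HepG2 cells for 16 hr at 37 C. Viability was then determined fluorometrically with CellTiter-Fluor, in parallel with caspase-3/7 induction in the same wells.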
For the compound `CC(C)=CC(=O)O`, the “activity change, negative = cytotoxicity” value is 0.622%.
Still for that read-out and setting: next, `O=C(O)c1ccccc1S`: 6.47% [at 42.5 µM]; `C=CCSCC1Nc2cc(Cl)c(S(N)(=O)=O)cc2S(=O)(=O)N1` (configuration not stated): -1.38% [at 42.5 µM].
Still for that read-out and setting: next, `CCCCc1ccc(N)cc1`: -4.66%; `CC(C)COC(=O)c1ccccc1O`: 8.88%.
Same read-out and setting: for `CCCCCCCCCCCCCCC` the value was 7.22%.
Consider `O=[N+]([O-])c1ccc(CCO)cc1`, for which the “activity change, negative = cytotoxicity” value is -1.25%.
Same read-out and setting: for `CCN(CC)S(=O)(=O)c1ccc(C(=O)O)cc1` the value was -1.64% [at 42.5 µM]; for `Nc1ccn(C2CO[C@H](CO)O2)c(=O)n1` (some centres not stated), 0.862% [at 42.5 µM].
The same measure, in the same setting: for `COC(C(=O)O)c1ccccc1` (configuration not stated) the value was -0.471%; for `CCCCCCC(CCCCCCCCCCC(=O)OCC(COC(C)=O)OC(C)=O)OC(C)=O` (configuration not stated), 0.692% [at 42.5 µM]; for `NCC[C@H](O)C(=O)N[C@@H]1C[C@H](N)[C@@H](O[C@H]2O[C@H](CN)[C@@H](O)[C@H](O)[C@H]2O)[C@H](O)[C@H]1O[C@H]1O[C@H](CO)[C@@H](O)[C@H](N)[C@H]1O`, -0.33% [at 0.349 µM].
Same read-out and setting: next, `NC(=O)c1ncn([C@@H]2O[C@H](CO)[C@@H](O)[C@H]2O)c1N`: 5.03% [at 42.5 µM]; `CO`: 3.9%.
In the case of `Nc1ncnc2c1ncn2Cc1c(F)cccc1Cl`, the “activity change, negative = cytotoxicity” value is 1.97% [at 42.5 µM].
Same read-out and setting: for `CC(C)c1ccc2oc3nc(N)c(C(=O)O)cc3c(=O)c2c1` the value was 1.48% [at 42.5 µM].
Still for that read-out and setting: for `Fc1ccccc1-c1ccccc1` the value was 0.635%; for `CC(C)N1C(=O)c2ccccc2C1=O`, -0.0908%; for `O=S(=O)(O)c1ccccc1O`, 3.28%.
The same measure, in the same setting: for `COC(=O)CCCCCCCCC(=O)OC` the value was -0.0495%; for `c1ccc(CCCc2ccccn2)cc1`, 5.73%.
For `O=C(O)c1ccc[n+]([O-])c1`, the “activity change, negative = cytotoxicity” value was 7.01% [at 42.5 µM].
Still for that read-out and setting: next, `NS(=O)(=O)c1cc2c(cc1Cl)NC(CSCc1ccccc1)=NS2(=O)=O`: -1.08% [at 42.5 µM].
On the same count and under the same terms, next, `c1ccc2cnncc2c1`: 5.97%.
Take `CC1=CC(=O)CCC1`: the “activity change, negative = cytotoxicity” value was 1.94%.
Same read-out and setting: for `CN(C)N=Nc1ccccc1` the value was 5.5%.
On to `NC(=S)Nc1cccc2ccccc12`, for which the activity change, negative = cytotoxicity is -1.33% [at 8.39 µM].
Turning to `CC(C)c1cccc(O)c1`, the “activity change, negative = cytotoxicity” value was 3.92%.
Still for that read-out and setting: for `NC(N)=NS(=O)(=O)c1ccc(N)cc1` the value was 2.24% [at 42.5 µM].
Same read-out and setting: for `CCCCCCCCN(C)CCCCCCCC` the value was 3.49%; for `CC1(C)SC(C)(C)SC(C)(C)S1`, 2.95%; for `NCCN1CCNC1=O`, 5.56%.
Same read-out and setting: for `CCCCCCCCCCC1CO1` (configuration not stated) the value was 6.5%; for `C=CCOc1nc(OCC=C)nc(OCC=C)n1`, 9.02%.
